HepG2 tox = HepG2 cytotoxicity, counter-screen for TGF-b inhibitors; HepG2 CAGA-GFP viability, ATP luminescence, 18 h; Potency, µM (highest dose often 46.1 µM), for the others: at the top dose activity change, negative = cytotoxicity, most hits filed as cytotoxic; actives 0.76% (n = 410,000); AID 588856; further: potency means the concentration at half of the fitted maximal effect
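CellTiter-Glo luminescence gave cytotoxicity after 18 hours at 37 degrees C. The cells were HepG2 CAGA-GFP in 1% FBS DMEM, stimulated with 500 pg/mL TGF-beta after compound addition. %Activity was normalised to no-cell wells (complete cell-killing) and DMSO (no toxicity), and curves were fitted and classified.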
ASM inhibitor = inhibitors of human secretory acid sphingomyelinase; Potency, µM (doses to about 57.5 µM), for the others: top-dose activity change, negative = inhibition, usual class: inhibitors; P17405; actives 0.006% (n = 340,000); placental ASM, HMU-PC fluorogenic substrate, 60 min; further: potency means the concentration at half of the fitted maximal effect
Target sequence (P17405 47-631 limits assumed): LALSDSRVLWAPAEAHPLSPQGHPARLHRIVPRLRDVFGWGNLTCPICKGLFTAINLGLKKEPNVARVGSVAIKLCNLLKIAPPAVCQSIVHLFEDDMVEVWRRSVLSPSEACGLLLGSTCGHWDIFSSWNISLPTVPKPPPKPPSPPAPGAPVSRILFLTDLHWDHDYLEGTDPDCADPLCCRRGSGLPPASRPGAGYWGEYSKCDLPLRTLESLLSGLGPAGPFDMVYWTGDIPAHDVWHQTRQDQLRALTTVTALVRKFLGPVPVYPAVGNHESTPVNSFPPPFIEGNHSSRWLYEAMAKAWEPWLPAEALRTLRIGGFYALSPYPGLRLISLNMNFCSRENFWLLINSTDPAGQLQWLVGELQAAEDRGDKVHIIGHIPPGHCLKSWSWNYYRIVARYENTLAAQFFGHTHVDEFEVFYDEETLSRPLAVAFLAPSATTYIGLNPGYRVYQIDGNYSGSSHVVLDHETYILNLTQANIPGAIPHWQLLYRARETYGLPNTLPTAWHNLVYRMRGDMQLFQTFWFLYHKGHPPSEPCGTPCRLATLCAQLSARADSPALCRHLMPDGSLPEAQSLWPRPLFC
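Fluorescence read-out (Ex 386 nm, Em 447 nm) after stopping the reaction at pH 10. Enzyme: ASM from human placenta; substrate HMU-PC0, 9 uM final; 60 min, 37 °C. Compound preincubation 10 min, ambient temperature.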
TDP1 cell CPT = growth inhibition of DT40 Tdp1-/-;hTDP1 cells with camptothecin (screen for TDP1 inhibitors) | chicken DT40 Tdp1-/-;hTDP1 cells + 20 nM CPT, ATP luminescence, 48 h | Potency, µM (doses to about 46.2 µM), for the others: top-dose activity change, negative = growth inhibition, usual class: inhibitors | actives 12% (n = 420,000) | AID 686979; further: potency means the concentration at half of the fitted maximal effect; on the % scale 0 is the no-effect control and ±100 the full control effect; nearly all actives have a fitted effect of over 55% in size
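Cell growth measured by CellTiter-Glo luminescence after a minimum 48 h, 37 C compound exposure with 20 nM CPT in Tdp1-knockout DT40 cells stably expressing hTDP1, seeded 400/well; qHTS titration format.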
TGFb SMAD3 inh = inhibitors of TGF-b signaling. HepG2 CAGA-GFP TGF-b/SMAD3 reporter, GFP fluorescence, 18 h; TGF-beta stimulated, 500 pg/mL final. Potency, µM (top dose mostly 46.1 µM), for the others: top-dose activity, negative = inhibition, actives largely listed as inhibitors. actives 1.2% (n = 410,000); further: potency means the concentration at half of the fitted maximal effect; on the % scale 0 is the no-effect control and ±100 the full control effect; nearly all actives have a fitted effect of over 65% in size
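Inhibition of TGF-beta-driven CAGA-GFP reporter expression in HEPG2 cells is measured by cellular GFP fluorescence after 18 h stimulation with 500 pg/mL recombinant TGF-beta in 1% FBS medium at 37 degrees C.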
IL1B secr inh = inflammasome signaling inhibition, IL-1 beta readout | THP-1 LPS/ATP IL-1B secretion, AlphaLISA, 16 h; active compounds read low | activity change, % at 57.5 µM | actives 4.7% (n = 360,000) | AID 743279; in the data active means activity change below about -50%; inconclusive means mostly about -30% to -49%; further: on the % scale 0 is the no-effect control and ±100 the full control effect
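Secreted IL-1B measured by AlphaLISA bead assay after 16 h compound exposure of THP-1 cells; compounds (final up to 57.5 uM) added 1 h before LPS (250 ng/mL) and ATP (1.25 mM) stimulation; lower signal means less secretion.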
DT40 TDP1 no CPT = qHTS for Inhibitors of human tyrosyl-DNA phosphodiesterase 1 (TDP1): qHTS in cells in absence of CPT; DT40 Tdp1-/- hTDP1 cells, no CPT, ATP luminescence, 48 h; Potency, µM (highest dose often 46.2 µM), inactives show top-dose activity change, negative = growth inhibition, hits mostly inhibitors; actives 15% (n = 420,000); AID 686978, 2013; further: potency means the concentration at half of the fitted maximal effect; on the % scale 0 is the no-effect control and ±100 the full control effect; nearly all actives have a fitted effect of over 55% in size
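Cells were dispensed at 400 per well, compounds added by pin tool, plates incubated ≥48 hr at 37 °C, then CellTiter-Glo added for 30 min at room temperature before luminescence reading. Line: DT40 Tdp1-/- complemented with hTDP1; camptothecin omitted.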
Active calls of the source: *; ? = inconclusive; · = no result given; [ ] = remark or other dose. An excerpt weighted towards active compounds, which were near 19% of everything screened. Unless noted, the call rests on the fitted dose curve; in most records, active means well fitted curve in the direction sought with a large enough effect; inconclusive means small, poorly fitted or top-dose-only effect, or another doubt; inactive means no such curve, though single readings can be large; an effect the other way counts as inactive or inconclusive.

SMILES	HepG2 tox	ASM inhibitor	TDP1 cell CPT	TGFb SMAD3 inh	IL1B secr inh	DT40 TDP1 no CPT
OCCN1CCN(Cc2ccc3c(c2)CN(Cc2ccc4ccccc4c2)CCO3)CC1	·	·	-6%[9.04 µM]	·	·	-14%
N#Cc1c(N)oc(-c2ccco2)c1-c1ccco1	-5%	43%	?	18%	?	16µM*
COc1ccc(OC)c2sc(N3CCN(C(=O)c4ccco4)CC3)nc12	-18%	·	-2%	-2%	·	-20%
CC(C)(C)c1ccc(OCCn2cc(C(=O)c3ccco3)c3ccccc32)cc1	-17%	·	?	19%	·	23µM*
Fc1ccc(-c2csc(-c3nc(-c4ccc(Br)s4)cs3)n2)cc1	4%	·	10%	-3%	·	-20%
Cc1oc(-c2ccccc2)nc1CS(=O)CC(=O)NC1CCCC1 (stereo unspecified)	-2%	7%	1%	4%	12	-15%
CCOc1ccc(NC(=O)CCS(=O)(=O)c2ccc(Br)cc2)cc1	1%	-2%	?	2%	5	23µM*
CCOCCc1nn2c(=O)cc(COC(=O)COc3ccccc3Cl)nc2s1	2%	·	-6%	10%	·	0%
CC(OC(=O)C1=COCCO1)C(=O)Nc1ccc(Oc2ccccc2)cc1 (stereo unspecified)	-9%	1%	13µM*	-7%	-14	?
Cc1[nH]c2ccccc2c1SCC(=O)NNC(=O)Nc1ccc(OC(F)(F)F)cc1	10%	-12%	4%	?	·	-26%
CSc1ccc(NC(=O)NCCCN2CCC(Cc3ccccc3)CC2)cc1	-104%	-3%	?	?	-54*	23µM*
O=C(COc1ccc(F)cc1)NCc1ccc2c(c1)CCN2C(=O)c1ccc(F)cc1	-16%	·	-19%	-32%	·	-23%
CC(C)=CCc1c2c(c(O)c3c(=O)c(O)c(-c4ccccc4)oc13)C=CC(C)(C)O2	·	·	-6%	·	·	-10%
O=C(Nc1ccc2c(c1)CCC2)c1ccc(F)c(S(=O)(=O)N2CCOCC2)c1	-15%	-3%	?	-17%	3	23µM*
O=C(C[C@H]1C(=O)N(Cc2ccccc2)C[C@@H]1Cc1ccccc1)Nc1ccccc1	9%	-6%	13µM*	?	-12	11µM*
CCCCS(=O)(=O)N1CCCC(C(=O)NCC2CCCO2)C1 (stereo unspecified)	-5%	0%	3%	-2%	-4	9%
O=C(Cn1cc(S(=O)(=O)Cc2cccc(Cl)c2)c2ccccc21)Nc1ccccc1Cl	-14%	·	-3%	-12%	·	1%
CC1CCCCC12NC(=O)N(CC(=O)NCc1ccco1)C2=O (stereo unspecified)	2%	1%	-13%	29%	-11	-16%
O=C(c1c[nH]c(C(=O)C(Cl)(Cl)Cl)c1)c1ccccc1Br	-8%	0%	?	1%	-8	?
COC(=O)C1=C(NC(=O)C2CCCCC2)CCS1	3%	8%	-28%	-9%	14	-2%
FC(F)(F)c1cc(-c2ccccc2)nc2ncnn12	-21%	2%	-23%	9%	-4	-3%
Cc1ccc(-c2nc3ccccc3n2C(C)C(=O)NC(C)(C)C)cc1 (stereo unspecified)	·	·	9%	·	3	-17%
CC(=O)N1c2ccc(S(=O)(=O)N3CCC(C(=O)Nc4cccc(C)c4C)CC3)cc2CC1C (stereo unspecified)	-2%	-1%	?	13%	-1	-18%
CCc1ccc(-n2c(=O)c3ccccc3n(Cc3ccccc3C#N)c2=O)cc1	-10%	·	-4%	0%	·	-6%
O=C(Cn1nc2c(cc1=O)CCCC2)NCc1ccc(Cl)cc1	-6%	·	16µM*	?	·	18µM*
SMILES	HepG2 tox	ASM inhibitor	TDP1 cell CPT	TGFb SMAD3 inh	IL1B secr inh	DT40 TDP1 no CPT
CCNC(=S)Nc1cc(C)ccn1	1µM*	2%	10%	-14%	-16	8%
COc1cccc(N2C(=O)C(CC(=O)Nc3ccccc3)N(CCc3sccc3C)C2=O)c1 (stereo unspecified)	-13%	·	18µM*	?	·	?
Clc1cccc(-c2cc3nc4c(c(NCc5ccco5)n3n2)CCCC4)c1	-23%	?	21µM*	?	-96*	11µM*
Cc1ccc2c(CN3CCN(S(=O)(=O)c4ccc(Cl)cc4)CC3)cc(=O)oc2c1C	-3%	·	?	7%	13	16µM*
O=C(NCCC1CCCCN1S(=O)(=O)c1ccccc1)C(=O)Nc1ccccc1 (stereo unspecified)	2%	0%	?	2%	-16	?
C[C@H]1CN([C@@H](C)CO)S(=O)(=O)c2ccc(C#Cc3ccccn3)cc2O[C@@H]1CN(C)C(=O)C1CC1	2%	·	?	14%	-3	16µM*
Cc1ccc(C)c(CSc2ccc3nnc(-c4ccccn4)n3n2)c1	5%	-1%	?	?	-70*	?
CC1CC(C)CN(C(=S)NC2CCCCC2)C1 (stereo unspecified)	-66%	5%	?	-22%	14	26µM*
COc1ccc(C(=O)NC(C)C2CC3CCC2C3)c(OC)c1 (stereo unspecified)	5%	-1%	23µM*	15%	-3	21µM*
O=C(OCC(=O)N(C1CCCCC1)C1CCCCC1)c1ccc(Cl)nc1	-11%	-5%	-5%	-9%	12	5%
COC(=O)c1sc(S(=O)(=O)N2CCN(c3ccc(OC)cc3)CC2)c(C(=O)OC)c1C	-6%	-18%	-6%	-15%	46	?
Cc1onc(-c2ccccc2)c1-c1nnc(CN2CCN(S(=O)(=O)c3ccccc3F)CC2)o1	-28%	6%	21µM*	?	-7	?
OC(CN1c2ccccc2Sc2ccccc21)Cn1nnc2ccccc21 (stereo unspecified)	18µM*	-26%	?	0%	?	21µM*
COc1cccc(S(=O)(=O)N2C[C@H](O)COC[C@H]3O[C@@H](CC(=O)N4CCN(C)CC4)CC[C@@H]32)c1	·	·	0%	·	0	13%
Clc1ccc(-c2c[n+](Cc3cccc(Cl)c3)c3n2CCC3)cc1	-6%	0%	10µM*	-29%	-74*	8.2µM*
CCCCCCC[n+]1ccc(C)c2ccccc21	-4%	·	0.45µM*	?	·	0.45µM*

Screens from PubChem BioAssay.
